Test [1] is described as follows: qHTS assay to identify small molecule antagonists of the estrogen receptor alpha (ER-alpha) signaling pathway using the BG1 cell line in the presence of 0.1 nM 17-beta-estradiol - cell viability counter screen (AID 1259241). Further: nearly all actives have a fitted effect of over 40% in size. The method, boiled down:
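VM7Luc4E2 cells (endogenous ER-alpha, 4×ERE-luciferase), hormone-starved 5 days in charcoal-stripped FBS, were treated with compounds plus 0.1 nM 17beta-estradiol for 22 hr at 37C; viability read in same wells as CellTiter-Fluor live-cell protease fluorescence.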
For orientation: qHTS replaces the single test concentration by a dilution series.

Test [2] is described as follows: qHTS assay to identify small molecule antagonists of the androgen receptor (AR) signaling pathway using the MDA cell line in the presence of 0.5 nM R1881 - cell viability counter screen (AID 1259242). Further: nearly all actives have a fitted effect of over 45% in size. Further: potency means the concentration at half of the fitted maximal effect. In short, it runs like this: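 Counter screen for cytotoxicity run in the same wells as the AR antagonist reporter screen: MDA-kb2 cells were treated 16 hr with test compounds and 0.5 nM R1881, then live-cell protease activity was measured by fluorescence.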

The target in test [3] is Androgen receptor (Homo sapiens) (UniProt P10275). Put plainly: qHTS assay to identify small molecule antagonists of the androgen receptor (AR) signaling pathway using the MDA cell line in the presence of 0.5 nM R1881 (AID 1259243). Further: nearly all actives have a fitted effect of over 50% in size. Further: potency means the concentration at half of the fitted maximal effect. In short, it runs like this: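 Luciferase luminescence is the read-out: compounds are tested for suppressing 0.5 nM R1881-driven MMTV reporter activity in MDA-kb2 cells after 16 hr at 37C.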
Androgen receptor (Homo sapiens), sequence (P10275 whole entry, looked up): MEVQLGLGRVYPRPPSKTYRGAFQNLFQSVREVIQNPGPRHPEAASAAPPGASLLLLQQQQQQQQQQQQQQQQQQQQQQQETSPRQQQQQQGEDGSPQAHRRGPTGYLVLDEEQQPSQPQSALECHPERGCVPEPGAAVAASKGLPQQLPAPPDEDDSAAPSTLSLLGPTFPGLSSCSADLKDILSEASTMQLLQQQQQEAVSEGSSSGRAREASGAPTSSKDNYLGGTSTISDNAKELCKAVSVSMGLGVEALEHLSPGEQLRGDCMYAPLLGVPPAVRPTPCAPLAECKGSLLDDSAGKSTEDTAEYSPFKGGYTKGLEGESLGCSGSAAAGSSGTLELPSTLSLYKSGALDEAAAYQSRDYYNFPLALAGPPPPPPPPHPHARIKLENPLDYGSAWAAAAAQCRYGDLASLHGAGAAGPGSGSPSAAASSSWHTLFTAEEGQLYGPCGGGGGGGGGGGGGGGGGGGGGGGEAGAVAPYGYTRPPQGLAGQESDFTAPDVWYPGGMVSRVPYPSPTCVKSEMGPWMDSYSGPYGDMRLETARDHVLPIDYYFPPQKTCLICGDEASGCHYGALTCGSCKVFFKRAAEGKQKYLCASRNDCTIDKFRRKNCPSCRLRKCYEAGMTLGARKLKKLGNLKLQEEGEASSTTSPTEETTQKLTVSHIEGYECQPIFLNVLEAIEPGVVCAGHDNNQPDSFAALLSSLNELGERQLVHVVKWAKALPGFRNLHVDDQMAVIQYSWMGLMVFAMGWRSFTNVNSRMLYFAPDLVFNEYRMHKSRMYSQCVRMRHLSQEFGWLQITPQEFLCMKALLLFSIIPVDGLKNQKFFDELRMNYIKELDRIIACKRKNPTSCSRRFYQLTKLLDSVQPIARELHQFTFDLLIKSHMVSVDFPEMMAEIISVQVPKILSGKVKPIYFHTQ

The nature of test [4]: qHTS assay to identify small molecule HDAC inhibitors (AID 1259364). Further: top concentration of the series differs between compounds; nearly all actives have a fitted effect of over 45% in size. In short, it runs like this:
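Luminescence from a cell-permeant luminogenic class I/II HDAC substrate reports endogenous deacetylase activity in intact HCT-116 cells treated with compounds for 2 h.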

A short description of test [5]: qHTS assay to identify small molecule HDAC inhibitors - cell viability counter screen (AID 1259365). Further: series mostly up to about 92 µM; nearly all actives have a fitted effect of over 50% in size. In short, it runs like this: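 Wild-type HCT-116 cells were seeded at 1,500 per well, incubated overnight at 37 C, then exposed to compounds in DMSO for 2hr. Viability was read by CellTiter-Glo luminescence after 30min at room temperature.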
A short description of test [6]: qHTS assay to identify small molecule agonists of the sonic hedgehog signaling (Shh) pathway - cell viability counter screen (AID 1259366). Further: nearly all actives have a fitted effect of over 50% in size. Further: potency means the concentration at half of the fitted maximal effect. In short, it runs like this: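 NIH/3T3-derived 3T3 Gli1-Luc cells (stable Gli1-responsive firefly luciferase reporter) were seeded, rested 4 hr at 37 C/5% CO2, then exposed to compounds in DMSO for 24 hr; viability was read by CellTiter-Fluor fluorescence in the same wells.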

Test [7] can be described thus: qHTS assay to identify small molecule antagonists of the sonic hedgehog signaling (Shh) pathway - cell viability counter screen (AID 1259367). Further: nearly all actives have a fitted effect of over 55% in size. Further: potency means the concentration at half of the fitted maximal effect. In short, it runs like this: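 NIH/3T3-derived Gli1-Luc reporter cells, 2,000/well, plated 4 hr before compound addition, then stimulated with conditioned medium for 24 hr at 37C. Viability measured in the same wells by CellTiter-Fluor fluorescence, reagent added at 23 hr for 1 hr.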

Test [8] can be described thus: qHTS assay to identify small molecule agonists of the sonic hedgehog signaling (Shh) pathway (AID 1259368; calls by dose curve; further: series mostly up to about 92 µM; nearly all actives have a fitted effect of over 15% in size). The method, boiled down: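 3T3Gli1-Luc (NIH/3T3 clone, stable Gli1-Luc); 4 hr pre-incubation, then cpd in DMSO 24 hr, 37 C/5% CO2; luciferase reagent 30 min RT; luminescence.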
Test [9] addresses Estrogen receptor (Homo sapiens) (UniProt P03372). The test is described as follows: qHTS assay to identify small molecule antagonists of the estrogen receptor alpha (ER-alpha) signaling pathway using the BG1 cell line in the presence of 0.1 nM 17-beta-estradiol (AID 1259244). Further: nearly all actives have a fitted effect of over 50% in size. Further: potency means the concentration at half of the fitted maximal effect. In short, it runs like this:
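Cells: VM7Luc4E2, endogenous ER-alpha, 4x ERE-luc stable. Pre-culture 5 d, phenol red-free, charcoal-stripped FBS. Plated 24 h, compound + E2 0.1 nM final, 22 h 37C/5% CO2. Readout ONE-Glo luminescence.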

Test [10] is described as follows: qHTS assay to identify small molecule phospholipidosis (PLD) inducers (AID 1259344; active means well fitted curve in the direction sought with a large enough effect; an effect the other way counts as inactive or inconclusive). The method, boiled down:
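HepG2 cells, 900/well, treated with compound plus LipidTOX Red for 24 h at 37 C; amiodarone positive and DMSO negative controls. Fixed with paraformaldehyde/Hoechst, then high-content imaging scored LipidTOX pit count and integrated intensity per well and per cell.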

SMILES strings stand for the structures. “And” between values parts separate entries of the source, which are not always exact repeats. Identical values can stand only once. Results filed as inconclusive are left out. A structure can be active in one record and inactive in another. The source made the active and inactive calls. Unless noted, the call rests on the fitted dose curve; in most records, active means well fitted curve in the direction sought with a large enough effect in the repeat runs; inconclusive means weak or mixed curves; inactive means no such curve, though single readings can be large; an effect the other way counts as inactive or inconclusive.
On the % scale 0 is the no-effect control and ±100 the full control effect.

Estrogen receptor (Homo sapiens), sequence (P03372 whole entry, looked up): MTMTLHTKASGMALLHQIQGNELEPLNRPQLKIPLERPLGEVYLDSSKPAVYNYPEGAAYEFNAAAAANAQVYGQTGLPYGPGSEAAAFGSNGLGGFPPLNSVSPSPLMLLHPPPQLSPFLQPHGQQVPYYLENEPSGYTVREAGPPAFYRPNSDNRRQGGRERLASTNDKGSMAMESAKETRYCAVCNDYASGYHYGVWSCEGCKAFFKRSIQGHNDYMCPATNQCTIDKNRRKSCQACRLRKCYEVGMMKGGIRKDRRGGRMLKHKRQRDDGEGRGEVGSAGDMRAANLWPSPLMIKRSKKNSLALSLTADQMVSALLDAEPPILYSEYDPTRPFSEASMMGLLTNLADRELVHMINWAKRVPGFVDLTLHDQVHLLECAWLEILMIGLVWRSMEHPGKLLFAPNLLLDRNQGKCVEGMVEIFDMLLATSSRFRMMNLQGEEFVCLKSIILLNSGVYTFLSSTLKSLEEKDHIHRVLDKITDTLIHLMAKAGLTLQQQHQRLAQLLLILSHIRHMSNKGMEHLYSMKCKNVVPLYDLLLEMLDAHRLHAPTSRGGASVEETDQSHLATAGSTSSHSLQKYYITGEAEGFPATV

Regarding `CC(=O)c1ccc(C(C)=O)cc1`, the Potency result in test [1], in [2], in test [3], in test [4], in test [5] and in [6] was “inactive” in each case. Besides, the Potency result in test [7] and in test [8] was “inactive” in each case.
On to `CCCCCCOC(=O)C(C)CC` (stereo not drawn), for which the Potency result in test [1], in [2], in test [3], in [9], in test [4] and in test [5] was “inactive” throughout. Also, the Potency result in test [6], in test [7] and in test [8] was “inactive” throughout.
With `Cc1c2ccccc2c(C)c2c1ccc1ccccc12`, the Potency entry in test [1], in test [4], in [5] and in test [8] was “inactive” in each case. Also, the Potency result is “inactive and 61.1 µM (active)” in [2]; 48.1 µM (active) and 27.3 µM (active) in test [3]; “inactive and 4.33 µM (active)” in test [9]; “inactive and 68.6 µM (active)” in test [6]; “inactive and 61.1 µM (active)” in [7].
With `O=C(O)Cc1ccccc1Nc1c(Cl)cccc1Cl`, the Potency entry in [1], in test [2], in test [3], in test [9], in test [10] and in test [4] was “inactive” each time. In addition, the Potency entry in test [5], in test [7] and in [8] was “inactive” in each case.
Turning to `Cc1ccc(C)cc1`, the Potency entry in test [1], in test [2], in test [3], in test [9], in test [4] and in test [5] was “inactive” in each case. For the same compound, the Potency result in test [6], in test [7] and in test [8] was “inactive” each time.
Consider `ClCCl`, for which the Potency entry in test [1], in [2], in [3], in test [9], in test [4] and in test [5] was “inactive” throughout. Besides, the Potency entry in [7] and in [8] was “inactive” throughout.
Take `CCOC(=O)NNc1ccc(N(CC)CC(C)O)nn1` (stereo not drawn): the Potency result in test [1], in [2], in test [9], in test [4] and in test [5] was “inactive” each time. In addition, the PLD induction in test [10] is -4.24% [at 7.66 µM] (inactive).
In the case of `Nc1cc(Cl)c(O)c(Cl)c1`, the Potency entry in [1], in test [2], in test [3], in test [9] and in [5] was “inactive” in each case.
As to `CC(C)=CCNc1ncnc2c1ncn2[C@@H]1O[C@H](CO)[C@@H](O)[C@H]1O`, the Potency result in test [1], in test [2], in [3], in [4], in test [5] and in [8] was “inactive” throughout. Further, the Potency in test [6] was 13.3 µM (active).
As to `COC(=O)Nc1nc2ccc(C(=O)c3ccccc3)cc2[nH]1`, the Potency entry in test [1], in test [2], in test [3], in test [9], in test [5] and in [6] was “inactive” each time. In addition, in test [7], the Potency is 3.35 µM (active).
In the case of `CCOc1ccc2ccccc2c1C(=O)N[C@@H]1C(=O)N2[C@@H]1SC(C)(C)[C@@H]2C(=O)O`, the Potency entry in [1], in [2], in test [3], in test [9], in [10] and in [4] was “inactive” in each case. Besides, the Potency entry in test [5] and in [6] was “inactive” each time.
Turning to `C[C@H]1NCc2cc(-c3ccc4c(=O)c(C(=O)O)cn(C5CC5)c4c3OC(F)F)ccc21`, the activity change, negative = cytotoxicity in test [1] is -0.503% [at 19 µM] (inactive); in [5], 0.0413% [at 19 µM] (inactive). Further, the viability change, negative = cytotoxic in test [2] was -0.218% [at 19 µM] (inactive). For the same compound, the activity change, negative = inhibition in test [9] is -8.57% [at 19 µM] (inactive); in test [4] it was -0.849% [at 19 µM] (inactive). For the same compound, the Potency entry in test [10] is “inactive”.
As for `CC(C)OC(=O)C(O)(CC(=O)O)CC(=O)O`, the Potency entry in test [1], in test [2], in [3], in test [9], in test [4] and in test [5] was “inactive” in each case. Also, the Potency result in test [6], in test [7] and in [8] was “inactive” each time.
Regarding `CCCCC/C=C\C/C=C\CCCCCCCC(=O)O`, the Potency result in test [1], in test [2], in [9], in [10], in test [4] and in [5] was “inactive” throughout. For the same compound, the Potency entry in test [6], in test [7] and in test [8] was “inactive” in each case.
Turning to `Cc1cc(C(C)(C)C)cc(C)c1CC1=NCCN1`, the Potency entry in [1], in [2], in [9], in test [10], in test [4] and in test [5] was “inactive” throughout. In addition, the Potency result in test [6] and in test [7] was “inactive” throughout.
`CCc1cccc(CC)c1NC(=O)CN(CC(=O)O)CC(=O)O`: the Potency result in [1], in [2], in test [9], in [10], in test [4] and in test [5] was “inactive” throughout. Also, the Potency result in [6], in test [7] and in test [8] was “inactive” throughout.
As to `CCOC(=O)Cn1cccc1-c1nc(-c2ccc(OC)cc2)c(-c2ccc(OC)cc2)s1`, the Potency entry in test [1], in [2], in test [9], in [10], in test [4] and in [5] was “inactive” throughout. In addition, the Potency result in test [6], in test [7] and in test [8] was “inactive” in each case.
As for `O=C1CCc2cc(OCCCCc3nnnn3C3CCCCC3)ccc2N1`, the Potency entry in [1], in test [2], in test [10], in [4], in [5] and in test [6] was “inactive” in each case. The Potency entry in test [7] and in test [8] was “inactive” each time. For the same compound, the Potency in [9] was 21.1 µM (active).
Turning to `COC(=O)c1ccccc1C`, the Potency entry in test [1], in test [2], in test [9], in [4], in test [5] and in test [6] was “inactive” in each case.
For `O=C(O)c1cc(=O)c2ccccc2o1`, the Potency result in test [1], in test [2], in [9], in test [10], in test [4] and in [5] was “inactive” in each case. In addition, the Potency entry in test [7] and in test [8] was “inactive” throughout.
`CCCCCCCC/C=C\CCCCCCCCN`: the Potency entry in test [1], in test [2], in test [9], in [10], in test [4] and in [5] was “inactive” throughout. For the same compound, the Potency entry in [6], in test [7] and in test [8] was “inactive” each time.
As to `CC(C)NC[C@@H](O)COc1ccc(CC(N)=O)cc1`, the Potency result in test [1], in [2], in test [9], in test [10], in [4] and in test [5] was “inactive” throughout. Besides, the Potency result in test [6], in [7] and in test [8] was “inactive” throughout.
On to `CC(=O)Oc1cc2c(s1)CCN(C(C(=O)C1CC1)c1ccccc1F)C2` (stereo not drawn), for which the Potency entry in test [1], in test [2], in [9], in [10], in [4] and in test [5] was “inactive” throughout. For the same compound, the Potency entry in [6], in [7] and in test [8] was “inactive” throughout.
With `CN1CCN2c3ccccc3Cc3ccccc3C2C1` (stereo not drawn), the Potency entry in test [1], in test [2], in [9], in test [10], in test [4] and in test [5] was “inactive” throughout. The Potency entry in [7] and in [8] was “inactive” each time.
